In the library only some 3.2% were active in any assay of this set; here they are far more common.
ClpP mod = qHTS Assay for Activators of ClpP; purified B. subtilis ClpP, FRET peptide cleavage, 20 min; 1.9% of 340,000 active; ATP-dependent Clp protease proteolytic subunit (Bacillus subtilis (strain 168)), P80244; Potency, µM (titrated, usually from 57.5 µM), for the others: top-dose activity change, negative = active; active = well fitted falling curve with a large enough effect; inconclusive = small, poorly fitted or top-dose-only effect; inactive = no such curve, though single readings can be large or run the other way; also: the source files actives as falling curves though it sought activators and does not explain the sign; nearly all actives have a fitted effect of over 65% in size
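Buffer: 100 mM Tris/HCl pH8, 100 mM KCl, 0.05% low protease BSA, 2.5% glycerol, 0.01% Tween-20. ClpP 10 microg/mL final; 20 min RT; delta FRET normalized to ADEP and DMSO controls.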
GLP1R ag = GLP-1 receptor (human) agonism | P43220 | AID 624172 | Potency, µM (titrated, usually from 45.6 µM), for the others: top-dose activation, hits mostly activators | HEK293 GLP-1R CRE-luciferase, luminescence, 4-6 h; cells express a hypersensitive GLP-1R form | 0.007% of 380,000 active; also: % of control where 0% means no effect
GLP-1R inv ag = inverse agonists of human GLP-1 receptor. 1.6% of 410,000 active. HEK293 GLP-1R CRE-luciferase, luminescence, 24 h; GLP-1R form is constitutively active. Potency, µM (doses to about 38.3 µM), inactives show at the highest dose activity change, negative = inhibition, usual class: inhibitors. P43220; also: % is scaled to controls: 0 for no effect and ±100 for the full control effect; nearly all actives have a fitted effect of over 55% in size
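Luminescence readout: a drop in cAMP-driven luciferase signal flags inverse agonism at a constitutively active GLP-1R stably expressed in HEK293. Compound exposure lasted 24 hr at 37 deg C, 5% CO2.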
HEK293 tox = cytotoxicity counter-screen for GLP-1 receptor inverse agonists. HEK293 cAMP-luciferase reporter cells, luminescence, 24 h. Potency, µM (titrated, usually from 38.3 µM), for the others: at the top dose activity change, negative = inhibition, actives largely listed as inhibitors. 0.13% of 410,000 active. AID 624418;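 also: loss of luciferase light is scored as toxicity; % is scaled to controls: 0 for no effect and ±100 for the full control effect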
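MLSMR compounds, 24 hr on cells at 37 deg C/5% CO2; luminescence after luciferase reagent (12 min RT). Inhibition counted as the undesired cytotoxic outcome.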
Starred values were filed as active, the others as inactive; ? = inconclusive; nt = no result given; ! = not active in a repeat; [ ] = another dose, or the depositor's remark. Unless noted, calls follow the shape of the dose curve; as a rule, active = well fitted curve in the direction sought with a large enough effect; inconclusive = small, poorly fitted or top-dose-only effect, or another doubt; inactive = no such curve, though single readings can be large; an effect the other way counts as inactive or inconclusive. Potency is read from the fitted curve at half-maximal effect.

SMILES | ClpP mod | GLP1R ag | GLP-1R inv ag | HEK293 tox
COc1ccc(Cl)cc1NC(=O)CN(c1cc(C)cc(C)c1)S(=O)(=O)c1c(C)n[nH]c1C | 0% | -7% | ? | -14%
CC(C1CC2CCC1C2)n1c(-c2cccs2)n[nH]c1=S (stereo not drawn) | nt | 13% | 5µM* | -1%
Cc1ccc(NC(=O)Cn2c(=O)n(-c3ccc(CC(=O)NCC4CCCO4)cc3)c(=O)c3ccccc32)cc1 (stereo not drawn) | -18% | 1% | 10% | -7%
COc1ccc(C2C3=C(CCCC3=O)Nc3ccc4ncccc4c32)cc1OC (stereo not drawn) | 6.3µM* | 15% | -5%[0.307 µM] | 12%[0.307 µM]
Cc1ccc(C(=O)N2c3ccc(C)cc3C(C)(c3ccccc3)CC2(C)C)cc1 (stereo not drawn) | -5% | nt | ? | 7%
CCN(CC)CCCNC(=O)c1ccc2c(Cl)c3c(nc2c1)CCCC3 | 0% | 7% | 4.5µM* | ?
O=c1oc2ccc(Br)cc2cc1-c1nc(-c2ccccc2)no1 | 1% | nt | 23% | 2%
O=S(=O)(c1ccccc1)N1CCN(C(c2ccccc2)c2ccc(OC(F)(F)F)cc2)CC1 (stereo not drawn) | -1% | 0% | 10µM* | 4%
NS(=O)(=O)c1ccc(NC(=S)N2CCN(Cc3ccc(Cl)c(Cl)c3)CC2)cc1 | nt | 5% | 8.9µM* | -4%
FC(F)Oc1ccc(NC(=S)NC2CCSc3ccccc32)cc1 (stereo not drawn) | -1% | -12% | ? | ?
Fc1ccc(/C=C/c2nnc(-c3cccs3)o2)cc1 | nt | 7% | 12% | -8%
c1ccc(-c2cc(-c3nc4ccccc4[nH]3)c3ccccc3n2)cc1 | 18µM* | -21% | ? | -21%
Cc1onc(-c2ccccc2Cl)c1C(=O)N1CCN(c2cccc(Cl)c2)CC1 | -1% | 3% | 1µM* | -13%
Cc1cccc(/C=C/c2onc(C)c2S(=O)(=O)N2CCC(C(=O)N3CCCCCC3)CC2)c1 | nt | -4% | 2.8µM* | -3%
CSc1nc(Oc2ccc(=O)n(C)n2)nc(N(C)C)n1 | -3% | 12% | 0% | 7%
Cc1ccc(Nc2c(-c3cccnc3)nc3ccc(Cl)cn23)cc1 | -4% | nt | 6% | -9%
FCc1nc2nc(Cl)c(Cl)nc2[nH]1 | -6% | -1% | -6% | 5%
Cc1cc(C)cc(NC(=O)CN2C(=O)CSc3ccc(S(=O)(=O)N4CCCC4)cc32)c1 | -1% | nt | ? | -4%
O=C(CSc1nnc(CNC(=O)c2ccccc2)o1)NCc1ccccc1Cl | 32µM* | -4% | 4% | 17%
Cc1sc2ncnc(-n3cnc4ccccc43)c2c1C | 28µM* | -1% | -23% | ?
S=C(NCc1cccs1)Nc1cccc2ccccc12 | nt | 4% | ? | -8%
C/C(=N\N=C1\NC(=O)C(CC(=O)Nc2ccc(Cl)cc2)S1)c1ccco1 (stereo not drawn) | nt | 6% | ? | 7%
O=C1c2ccccc2NC(c2ccccc2)N1Cc1ccco1 (stereo not drawn) | 28µM* | 4% | ? | 15%
COc1ccccc1NC(=O)C(C)N(C)CCOc1ccccc1 (stereo not drawn) | nt | 17% | 11µM* | 20%
O=C(OCc1ccccc1)N1CCC2CC1c1cc(-c3ccccc3)ccc12 (stereo not drawn) | -1% | 11% | ? | 2%
SMILES | ClpP mod | GLP1R ag | GLP-1R inv ag | HEK293 tox
CO[C@H]1OC2O[C@@]3(C)CC[C@H]4[C@H](C)CC[C@@H]([C@H]1C)[C@@]24OO3 (stereo partly drawn) | nt | -8% | nt | nt
CCc1nc2c(OCCOc3ccccc3)cccn2c1N(C)C(=O)C1CC1 | -2% | -4% | -20% | -13%
COc1ccc2oc(C(=O)OCC(=O)N(C)C3CCS(=O)(=O)C3)c(C)c2c1 (stereo not drawn) | 10µM* | -10% | -1% | -2%
COc1ccc(-c2cc(C(F)(F)F)c(C#N)c(SCC(=O)O)n2)cc1 | nt | 1% | -9% | 1%
COc1cc2c(cc1NC(=S)Nc1cccc3ccccc13)oc1ccccc12 | 10µM* | -3% | ? | 0%
Cc1c(C(=O)NCCSCc2c(F)cccc2Cl)cnn1-c1ccc(Cl)cc1 | nt | 17% | 10µM* | 0%
O=C(CN1CCCC1)N1CCCc2c1c(=O)oc1ccc(OCc3ccccc3)cc21 | 32µM* | 1% | ? | -10%
COC(=O)[C@@]12CCCN1[C@H](c1ccc(-c3ccc(OC)cc3)c(OC)c1)[C@@H]1C(=O)N(C)C(=O)[C@@H]12 | 4% | 14% | -28% | -12%
COc1ccc(N2C(=O)NC3CC2(C)Oc2ccccc23)cc1 (stereo not drawn) | nt | -1% | -24% | -4%
CN(C)C=NC(=O)c1cc2c(n(-c3ccccc3)c1=O)CC(C)(C)CC2=O | 4% | 1% | 3% | 2%
Cc1ccccc1-n1ncc2c(SCC(=O)NCc3cccs3)ncnc21 | 0% | 1% | 10µM* | ?
CCN(CC)CCNC(=O)c1ccc2c(c1)NC(=O)C(CS(=O)(=O)Cc1cccc(Br)c1)N2 (stereo not drawn) | 7.9µM* | nt | -1% | 1%
O=C(NC1CCCCCCC1)c1cccc(Cl)c1 | -1% | 18% | ? | -9%
CC1CCCN(c2oc(-c3cccc4ccccc34)nc2C#N)C1 (stereo not drawn) | 3.2µM* | -8% | 3% | 3%
COc1ccc(-c2[nH]c(-c3ccccc3)nc2SCC(=O)NC2CCCC2)cc1 | 22µM*! | 2% | 10µM*! | -3%
COc1ccccc1NC(=O)c1ccc(NC(=O)CN2CCCCC2)cc1 | nt | 11% | ? | -6%
COc1cc2c(NC3CCN(C)CC3)nc(N3CCCCC3)nc2cc1OCCCN(C)C | 4% | nt | nt | nt
O=[N+]([O-])c1ccc(/C=C2\C=C(C(O)c3ccc([N+](=O)[O-])cc3)c3ccccc32)cc1 (stereo not drawn) | -3% | nt | nt | nt
COc1cccc(-n2c(SCc3ccc(F)cc3)nc3c([nH]c4ccccc43)c2=O)c1 | -17% | 4% | 8.9µM* | -15%
COc1ccc2[nH]c(-c3ccc(C)cc3)cc(=O)c2c1 | 5% | -4% | 3.2µM* | 0%
Cc1ccc(CNc2ncccc2-c2nc(-c3ccc(Cl)cc3)no2)cc1 | ? | nt | 9% | 5%
CCOC(=O)CNc1c(-c2ccc(OC)cc2)nc2ccc(Cl)cn12 | -9% | 11% | 16% | -6%
COC(=O)Cn1c(=NC(=O)c2nc3ccccc3s2)sc2cc(S(N)(=O)=O)ccc21 | 22µM* | 0% | 19% | -1%
CN(C)c1ccc(N=Nc2nc3ccccc3n2C)cc1 | 2% | -9% | ? | 5µM*
CCOC(=O)CSc1cccc2cccnc12 | 16µM* | -35% | ? | 3.5µM*
Cc1cc(N2CCN(C)CC2)ccc1NC(=O)c1ccc(-c2ccc(Cl)cc2)o1 | nt | 12% | 11µM* | ?

Screening data from PubChem BioAssay.
